Test results published in PubChem BioAssay (NCATS).
Inconclusive results are not listed. A call without a number means that no potency is given here. Values without a mark were called inactive. Activity calls are given as the source filed them. The call rests on the fitted dose curve; in most records, active means well fitted curve in the direction sought with a large enough effect; inconclusive means small, poorly fitted or top-dose-only effect, or another doubt; inactive means no such curve, though single readings can be large; an effect the other way counts as inactive or inconclusive.

assay: qHTS of pediatric cancer cell lines to identify multiple opportunities for drug repurposing: Confirmatory screen for DAOY cells (AID 1347114); conditions: DAOY medulloblastoma cells viability, cytotoxicity qHTS; series mostly up to 45.9 µM; further: nearly all actives have a fitted effect of over 65% in size
In short: (§1)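 Viability measured as metabolically active cells via CellTiter-Glo luminescence following 48 hours of compound exposure, 11-point dilutions in confirmatory testing. 500-1,000 cells/well plated 5 hours before dosing; controls were DMSO and 2.3 µM bortezomib.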

Row | SMILES | outcome | activity change, negative = cytotoxic
1 | CCN(CC)CCNC(=O)c1cc(Cl)c(N)cc1OC | inactive | –
2 | Cc1ccc2nc(N)[nH]c(=O)c2c1Sc1ccncc1 | inactive | –
3 | O=c1cc[nH]c(=S)[nH]1 | inactive | –
4 | CCCCC/C(C=O)=C\c1ccccc1 | inactive | –
5 | C[C@@H]1C[C@H]2[C@@H]3C[C@H](F)C4=CC(=O)C=C[C@]4(C)[C@@]3(F)[C@@H](O)C[C@]2(C)[C@@]1(O)C(=O)CO | inactive | –
6 | O=C(O)CN1C(=O)c2cccc3cccc(c23)C1=O | inactive | –
7 | C[C@](N)(Cc1ccc(O)cc1)C(=O)O | – | 9.36% [at 5.01 µM]

assay: qHTS of pediatric cancer cell lines to identify multiple opportunities for drug repurposing: Confirmatory screen for NB-EBc1 cells (AID 1347115); conditions: NB-EBc1 neuroblastoma cells, viability (cytotoxicity); series mostly up to 45.9 µM;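 further: cells exposed to compound for 48 h before the viability read; nearly all actives have a fitted effect of over 45% in size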; further: potency means the concentration at half of the fitted maximal effect
In short: (§2)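 Viability after 48 h compound treatment at 37C, 500-1,000 cells/well, read as ATP luminescence with CellTiter-Glo. Primary screens used 11-point (MIPE, 0.78 nM-46 µM) or 8-point (NPC, 0.59 nM-46 µM) final concentrations; follow-up screens used 11-point dilutions.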

Row | SMILES | Potency
8 | CCN(CC)CCNC(=O)c1cc(Cl)c(N)cc1OC | inactive
9 | Cc1ccc2nc(N)[nH]c(=O)c2c1Sc1ccncc1 | 11.7 µM (active)
10 | O=c1cc[nH]c(=S)[nH]1 | inactive
11 | CCCCC/C(C=O)=C\c1ccccc1 | inactive
12 | C[C@@H]1C[C@H]2[C@@H]3C[C@H](F)C4=CC(=O)C=C[C@]4(C)[C@@]3(F)[C@@H](O)C[C@]2(C)[C@@]1(O)C(=O)CO | inactive
13 | O=C(O)CN1C(=O)c2cccc3cccc(c23)C1=O | 26.1 µM (active)
14 | O=C1N=C(O)CN1/N=C/c1ccc(-c2ccc([N+](=O)[O-])cc2)o1 | inactive

assay: qHTS of pediatric cancer cell lines to identify multiple opportunities for drug repurposing: Confirmatory screen for SJ-GBM2 cells (AID 1347116); conditions: SJ-GBM2 glioblastoma cells, viability; series mostly up to 45.9 µM; further: nearly all actives have a fitted effect of over 60% in size; further: potency means the concentration at half of the fitted maximal effect
In short: as §1

Row | SMILES | Potency | activity change, negative = cytotoxic
15 | Cc1ccc2nc(N)[nH]c(=O)c2c1Sc1ccncc1 | inactive | –
16 | O=c1cc[nH]c(=S)[nH]1 | inactive | –
17 | CCCCC/C(C=O)=C\c1ccccc1 | inactive | –
18 | C[C@@H]1C[C@H]2[C@@H]3C[C@H](F)C4=CC(=O)C=C[C@]4(C)[C@@]3(F)[C@@H](O)C[C@]2(C)[C@@]1(O)C(=O)CO | inactive | –
19 | O=C(O)CN1C(=O)c2cccc3cccc(c23)C1=O | 16.5 µM (active) | –
20 | O=C1N=C(O)CN1/N=C/c1ccc(-c2ccc([N+](=O)[O-])cc2)o1 | inactive | –
21 | C[C@](N)(Cc1ccc(O)cc1)C(=O)O | – | 8.57% [at 5.01 µM]

assay: qHTS of pediatric cancer cell lines to identify multiple opportunities for drug repurposing: Confirmatory screen for BT-37 cells (AID 1347117); conditions: BT-37 pediatric cancer cells, viability; series mostly up to 45.9 µM; further: nearly all actives have a fitted effect of over 55% in size; further: potency means the concentration at half of the fitted maximal effect
In short: as §2

Row | SMILES | Potency | activity change, negative = cytotoxic
22 | CCN(CC)CCNC(=O)c1cc(Cl)c(N)cc1OC | inactive | –
23 | O=c1cc[nH]c(=S)[nH]1 | inactive | –
24 | CCCCC/C(C=O)=C\c1ccccc1 | 14.7 µM (active) | –
25 | C[C@@H]1C[C@H]2[C@@H]3C[C@H](F)C4=CC(=O)C=C[C@]4(C)[C@@]3(F)[C@@H](O)C[C@]2(C)[C@@]1(O)C(=O)CO | inactive | –
26 | O=C(O)CN1C(=O)c2cccc3cccc(c23)C1=O | 18.5 µM (active) | –
27 | O=C1N=C(O)CN1/N=C/c1ccc(-c2ccc([N+](=O)[O-])cc2)o1 | inactive | –
28 | C[C@](N)(Cc1ccc(O)cc1)C(=O)O | – | -10.9% [at 5.01 µM]
